14-3-3g Raf – modulators of 14-3-3 gamma protein binding, primary screen, biochemical, fluorescence polarization; FP, 14-3-3gamma / TMR-pS259-Raf peptide binding; inhibition, % at 40 µM; 0.19% of 160,000 active; in the data active means inhibition above about 30%;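 further: 0% = protein plus tracer without compound and 100% = blank with tracer alone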
Target sequence (P61981 whole entry, looked up): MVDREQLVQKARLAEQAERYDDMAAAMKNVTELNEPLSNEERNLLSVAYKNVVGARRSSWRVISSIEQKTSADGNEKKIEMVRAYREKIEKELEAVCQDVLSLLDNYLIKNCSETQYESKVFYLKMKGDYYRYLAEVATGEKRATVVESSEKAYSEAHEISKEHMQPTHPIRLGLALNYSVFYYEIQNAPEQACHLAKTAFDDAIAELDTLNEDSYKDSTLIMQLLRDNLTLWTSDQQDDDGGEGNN
Starred values were filed as active, the others as inactive. The sample as a whole holds a higher share of hits than the screen did.

For CCCN(CCC)c1ccc([N+](=O)[O-])c2nonc12 the results were 14-3-3g Raf -28.
O=c1c2cc(I)ccc2nc(C=Cc2ccco2)n1-c1ccccc1 was read as 14-3-3g Raf -255.
`O=c1oc2ccccc2c(O)c1C(c1ccc2c(c1)OCO2)c1c(O)c2ccccc2oc1=O` gave 14-3-3g Raf -28.
O=CN1CCN(CC(=O)Nc2ccc(Cl)cc2C(=O)c2ccccc2Br)CC1 was read as 14-3-3g Raf -8.
COCC#CCN1CCN(C)CC1 was read as 14-3-3g Raf 13.
For CCOC(=O)C1C2NC(=S)N(c3ccccc3)C1(C)Oc1ccc(Br)cc12 (stereo not given) the results were 14-3-3g Raf -10.
`O=[N+]([O-])c1c(NCCO)ccc2nonc12` gave 14-3-3g Raf -18.
CN1C(=O)C(Cc2c[nH]c3ccccc23)C(=O)N(C)C1=O was read as 14-3-3g Raf 82*.
For CCC1(C(=O)c2ccc(C)cc2)C2c3cc(Br)ccc3OC(=O)C21C(=O)OC (stereo not given) the results were 14-3-3g Raf 31*.
`CCC1(C(=O)c2ccccc2)C2c3cc(Br)ccc3OC(=O)C21C(=O)OC` (stereo not given) gave 14-3-3g Raf 5.
COc1ccc(C2(CCNCc3ccc(Cl)cc3)CCOC(C)(C)C2)cc1 (stereo not given) was read as 14-3-3g Raf 0.
`Cc1cc(Cl)ccc1-n1c(C=Cc2ccccc2)nc2ccccc2c1=O` gave 14-3-3g Raf 0.
COc1ccccc1CCNCc1ccccn1 was read as 14-3-3g Raf -7.
`CN(N=O)c1ccc(O)c(O)c1` gave 14-3-3g Raf 40*.
`Nc1c([N+](=O)[O-])ccc2nonc12` gave 14-3-3g Raf -11.

Screening results: PubChem, Emory University Molecular Libraries Screening Center
